Rows were chosen to be rich in hits. Some 14% of all compounds tested hit in one or more screens of this group.
LASV entry inh = inhibitors of Lassa virus binding or cell entry. Potency, µM (titrated, usually from 37.9 µM), actives largely listed as inhibitors. Lassa virus pseudotype entry inhibition, cell reporter. 300,000 compounds, 1.2% hits; calls by dose curve; tested in HEK293 cells; note: nearly all actives have a fitted effect of over 50% in size
Marburg entry inh = blocks Marburg virus binding to or entry into cells | Marburg virus pseudotyped entry inhibition, cell reporter | Potency, µM (highest dose often 37.8 µM), usual class: inhibitors | 300,000 compounds, 1.8% hits; calls by dose curve; tested in HEK293 cells
Pf growth 48h = P. falciparum growth inhibition at 48 hours (one generation). 310,000 compounds, 5.9% hits. Potency, µM (top dose mostly 28.7 µM), hits mostly inhibitors. P. falciparum luciferase growth in erythrocytes, 48 h
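Firefly luciferase activity from engineered P. falciparum reports growth; inhibitors lower the luminescent signal. Cultures contained 2% hematocrit erythrocytes at 0.1% final parasitemia.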
HCV inh = blocks hepatitis C virus; 340,000 compounds, 3.4% hits; Huh7.5.1 HCVcc-Cre infection, luciferase reporter, 44 h; Potency, µM (highest dose often 41.8 µM), most hits filed as inhibitors; AID 651820
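Seed cells (1,000/well) for 4 h; treat with compound and infect with HCVcc-Cre, moi about 0.5. Incubate 44 h, then detect luciferase activity.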
Pf growth 96h = inhibits malaria parasite growth, 96 h | P. falciparum luciferase reporter growth, 96 h | Potency, µM (doses to about 28.7 µM), actives largely listed as inhibitors | 320,000 compounds, 6.9% hits
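Plates of compound plus infected erythrocytes (2% hematocrit, 0.05% parasitemia final) incubate 96 hours, 37 C, 5% CO2. Detection reagent added; reduced luminescence from the parasites' luciferase reporter flags inhibition.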
HCMV inh = inhibitors of human cytomegalovirus; HFF cells, HCMV-luciferase reporter, 72 h; stronger effect = lower value; 410,000 compounds, 4.5% hits; activity change, negative = inhibition, % at 57.5 µM; in the data active = activity change below about -60%; inconclusive = no clear call, values can overlap the other calls; inactive = above about -39%
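HFF cells seeded 16 h at 37C, treated with compounds, infected with luciferase-reporter HCMV at MOI 1 PFU/cell; luciferase read at 72 h post infection, normalized to buffer-only and Salinomycin controls.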
Large screens that a line does not name were inactive. Unless noted, calls come from the whole dose curve; as a rule, active = well fitted inhibition curve with a large enough effect; inconclusive = small, poorly fitted or top-dose-only effect, or another doubt; inactive = no such curve, though single readings can be large or run the other way.

Nc1nc2c(ncn2[C@@H]2O[C@H](CNCc3cnc(N4CCOCC4)nc3)[C@@H](O)[C@H]2O)c(=O)[nH]1	none (no result: LASV entry inh, Marburg entry inh, Pf growth 48h, HCV inh, Pf growth 96h)
COCCN1C(=O)c2ccccc2C(C(=O)NCCCN2CCCC2)C1c1c[nH]c2ccccc12 (stereo unspecified)	Pf growth 48h 13µM
CCC(=O)N1CCN(c2ccccc2NC(=O)c2ccc(OC)c(Cl)c2)CC1	Pf growth 96h 7.38µM (no result: Pf growth 48h)
Cc1cc(N)c2ccccc2[n+]1CCCCCCCCCCCCCC[n+]1c(C)cc(N)c2ccccc21	Marburg entry inh 8.91µM (no result: LASV entry inh, Pf growth 48h, HCV inh, Pf growth 96h, HCMV inh)
COc1cc(C2NC(=O)NC(C)=C2C(=O)OC2CCCCC2)cc(Br)c1O (stereo unspecified)	LASV entry inh inconclusive, Pf growth 96h 13µM (no result: Pf growth 48h)
COc1cc(-c2noc(-c3ccc(NCCc4ccccc4)c([N+](=O)[O-])c3)n2)cc(OC)c1OC	none (no result: Pf growth 48h, HCV inh, Pf growth 96h)
CSc1nc(=O)[nH]nc1Sc1ccccc1	none (no result: LASV entry inh, Marburg entry inh, Pf growth 48h, HCV inh, Pf growth 96h)
O=C(CSCc1ccccc1F)NCc1ccc(F)cc1	Pf growth 96h inconclusive, HCMV inh inconclusive
CC(C)C[C@@H]1COc2cccc(NN3CCN(C)CC3)c2S(=O)(=O)N1	none (no result: Marburg entry inh, Pf growth 48h, HCV inh, Pf growth 96h, HCMV inh)
CC1=C(C(=O)Nc2ccc(CC(=O)NCc3ccc(OC(C)C)cc3)cc2)SCCO1	HCV inh inconclusive, Pf growth 96h inconclusive (no result: LASV entry inh, Marburg entry inh)
CCCN(C(=O)c1cccc(-n2cccc2)c1)c1c(N)n(Cc2ccccc2)c(=O)[nH]c1=O	Pf growth 48h inconclusive, HCV inh inconclusive
N#Cc1ccccc1OCC(=O)N(C1CCCCC1)C1CCS(=O)(=O)C1 (stereo unspecified)	none
CCNC(=S)N(CCc1ccc(S(N)(=O)=O)cc1)C1CC(=O)N(c2ccccc2)C1=O (stereo unspecified)	LASV entry inh inconclusive, Marburg entry inh inconclusive, Pf growth 48h inconclusive, Pf growth 96h 10µM, HCMV inh inconclusive
OCc1ccc(-c2cncc3nccn23)cc1	none (no result: LASV entry inh, Marburg entry inh, Pf growth 48h, HCV inh, Pf growth 96h)
CN(C)S(=O)(=O)c1ccc(NC(=O)CNc2cc(S(=O)(=O)N3CCCC3)ccc2OCC(F)(F)F)cc1	Pf growth 48h inconclusive, HCV inh inconclusive, Pf growth 96h 13µM, HCMV inh inconclusive
CN(Cc1ccccc1)c1ncnc2sccc12	Marburg entry inh inconclusive, HCV inh 8.9µM
Cc1nn(C2CCS(=O)(=O)C2)c(Cl)c1/C=C/C(=O)OCC(=O)c1c[nH]c2ccccc12 (stereo unspecified)	Marburg entry inh inconclusive, Pf growth 48h inconclusive, HCV inh 22µM, Pf growth 96h inconclusive
O=C(Nc1ccc(F)cc1)Nc1ccc(NC(=O)c2ccccc2O)cc1	Pf growth 48h 11.7µM
Cc1ccc(C(=O)N/C(=C\c2ccc(-c3ccccc3[N+](=O)[O-])o2)C(=O)NCCCN(C)C)cc1	Marburg entry inh inconclusive, Pf growth 48h 2.62µM, Pf growth 96h 5.22µM, HCMV inh inconclusive
CCCCCn1c(=O)[nH]c2cc(C(=O)NCCCN3CCCCC3)ccc2c1=O	Marburg entry inh inconclusive, Pf growth 48h 9.3µM, HCV inh 10µM (no result: Pf growth 96h)
COc1ccc(-c2[nH]ncc2CN(C)CCCN2CCOCC2)cc1F	Pf growth 96h inconclusive
Cc1cc2cc(CNC(=O)c3ccc(S(=O)(=O)N4CCOCC4)cc3)ccc2n1C	Pf growth 48h 13µM, Pf growth 96h inconclusive (no result: LASV entry inh)
CC(=O)Nc1nc(-c2ccc3c(c2)CC(C)N3C(=O)C2CC2)c(C)s1 (stereo unspecified)	HCV inh inconclusive, HCMV inh -100
CCOC(=O)Nc1ccc2c3c(cccc13)-c1ccccc1-2	HCV inh 10µM (no result: Pf growth 48h, Pf growth 96h)
Cc1cnc(NC(=O)CSc2nnc3ncccn23)s1	Pf growth 48h inconclusive, HCMV inh inconclusive (no result: LASV entry inh)
O=c1[nH]c2cc3c(cc2cc1C(c1nnnn1C1CCCC1)N1CCCc2ccccc21)OCCO3 (stereo unspecified)	Marburg entry inh inconclusive

Assay outcomes (PubChem BioAssay)
